Experimental findings from ChEMBL document CHEMBL3988442, “University of Dundee, Small-Polar-MMV Screening Library” (2021) are described below.

SMILES strings stand for the structures. In all, about 69,000 compounds went through this assay and about 950 (1.4%) showed an effect of 50% or more. Only a selection was taken, and strong results are over-represented in it overall.

This test concerns Mycobacterium tuberculosis. Nature of the test: Cornell M. t heat shock assay. Further: in the data most compounds retested in dose-response had high values. In kind it is functional, organism-based. Set-up: dose or concentration left out as unconfirmed.
Consider `Cn1cc(-c2csc(N3CCSCC3)n2)cn1`, for which the “Percent Effect” value is on record as 7.511%. To `Cc1cccc(CN2C[C@@H]3CN(C(=O)c4cnccn4)C[C@@H]3C2=O)n1.O=C(O)C(F)(F)F` belongs -21.43%; to `Cc1nnc(NC(=O)CN2CCCC(c3ccn[nH]3)C2)s1` (stereo unspecified), 101.7%; to `Cc1cc(-c2cnc(NCc3cccnc3)nc2C(C)(C)C)on1`, 31.35%. As for `COc1ccccc1CCN(C)Cc1nc(N)nc(N(C)C)n1`, the figure is 10.83%. To `Cc1sc2nc(CCN)nc(N3CCS(=O)(=O)CC3)c2c1C` belongs 12.97%; to `c1ccc(-c2nc(CN3CCc4c(ncn4C4CC4)C3)cs2)cc1`, 62.99%; to `CNC(=O)C1Cn2ccnc2C2(CCN(Cc3cccc(C)n3)CC2)O1.O=C(O)C(F)(F)F` (stereo unspecified), -1.384%. `COCCN(Cc1cc(O)nc2ccccc12)C(=O)NC(C)C`: the “Percent Effect” value is given as 104.4%. As for `Cc1ccc(N2CC[C@H]3C[C@H](C(=O)NCc4ccco4)O[C@@H]3C2)cc1.O=C(O)C(F)(F)F`, the figure is 4.102%; as for `CCC1(CC)Cc2ccccc2-c2nc(NCCO)[nH]c(=O)c21`, -12.78%. In the case of `CN(C)CC(=O)N1CCc2sc(C(=O)N3CCN(C)CC3)cc21`, the “Percent Effect” value was 17.23%.

As to `COc1nccnc1-c1cc(NC2CCCC2)nc2[nH]ccc12`, the “Percent Effect” value is on record as 103.35%.

In the case of `CC(C)NC(=O)CC1COC2(CCN(Cc3cccnc3)CC2)C1.O=C(O)C(F)(F)F.O=C(O)C(F)(F)F` (stereo unspecified), the “Percent Effect” value was -3.493%. To `O=C(O)C(F)(F)F.O=C(c1ccc2ccccc2n1)N1CCC2(CCN2c2ncccn2)C1` (stereo unspecified) belongs -9.605%; to `CCc1nnc2n1CCN(Cc1csc(-c3ccc(C)o3)n1)C2`, 49.84%. Consider `CC1CN(CC2CCCCC2)CCN1c1ccc2nncn2n1` (stereo unspecified), for which the “Percent Effect” value was 16.09%. For `CC(C)c1cc(=O)[nH]c(-n2nc(C3CC3)cc2N)n1`, the “Percent Effect” value came to 103%. To `Cc1ccccc1C(=O)N1C[C@@H]2OCCN(c3ncccn3)[C@@H]2C1.O=C(O)C(F)(F)F` belongs -16.98%; to `O=C(O)C(F)(F)F.O=S(=O)(C1CC1)N1C[C@@H]2COC[C@]2(COc2ccccn2)C1`, -12.78%. To `N#CCCN(Cc1cccnc1)C(=O)c1ccc(OCC2CC2)cc1` belongs 6.663%; to `CCc1onc(C)c1C(=O)N1CCC(c2cc3ncccc3cn2)CC1`, 13.11%; to `O=C(CN1CCc2ccccc21)Nc1ccc(OC(F)F)cc1`, 99.06%. For the molecule `Cc1cnc(C(=O)N2CCC3(CCN3Cc3ccc(F)cc3)C2)cn1.O=C(O)C(F)(F)F` (stereo unspecified), the “Percent Effect” value came to -3.427%. To `CN(C)c1nc2c(c(N3CCc4ccccc4C3)n1)CCNC2` belongs 101.7%; to `O=C(Nc1cnccn1)[C@@H]1C[C@H]2OCC[C@H]2N(Cc2ccsc2)C1.O=C(O)C(F)(F)F`, -23.53%. As for `O=C1NCCCc2[nH]c(Cc3cccc(Cl)c3)nc21`, the figure is 2.952%; as for `CCc1noc(CNc2nc(-c3cccnc3)nc3c2CCNCC3)n1`, -6.144%; as for `CCOC(=O)C(CO)NC(=O)CCc1cccc(OC2CCCC2)c1` (stereo unspecified), -10.42%. To `CN(Cc1cc2n(n1)CCNC2)Cc1n[nH]c2c1CCC2` belongs -1.948%. With `CN1CCC(CNC(=O)c2cccc(C(F)(F)F)c2)c2ccccc21` (stereo unspecified), the “Percent Effect” value is reported as 80.18%.

With `O=C(O)C(F)(F)F.O=C(O)C(F)(F)F.c1ccc(N2CCC3(COCCN(Cc4cccs4)C3)C2)nc1` (stereo unspecified), the “Percent Effect” value is 0.5206%. To `Cc1ccc(N2CCO[C@H]3CN(Cc4ccoc4)C[C@H]32)nn1.O=C(O)C(F)(F)F.O=C(O)C(F)(F)F` belongs -23.95%; to `CC(C)Cn1c(=O)nc2n1C(=O)N(c1ccc(F)cc1)C2`, 4.992%. To `Cc1ccccc1CNC(=O)Cc1c(C)nc2cc(=O)[nH]n2c1C` belongs 17.46%; to `Cc1cc(NCCCNS(C)(=O)=O)nc2ccccc12`, -11.41%. As for `CN(C)CCNCCC(Cc1ccccc1)C1CCOC(C)(C)C1.O=C(O)C(=O)O` (stereo unspecified), the figure is -22.2%; as for `O=C(O)C(F)(F)F.O=C(O)C(F)(F)F.O=C1CC2(CCN(Cc3ccncc3)C2)CN1c1ccc2c(c1)OCO2` (stereo unspecified), -29.31%; as for `CSc1nc(N)c2c(n1)N=C1COC(O)=C1C2c1cccc(Cl)c1` (stereo unspecified), 2.564%. Consider `COc1cc(C(=O)Nc2nc(C)no2)ccc1OC1CCCC1`, for which the “Percent Effect” value was found to be -1.479%.

Turning to `Cc1cc(=O)[nH]c(-n2nc(C)c(CCC(=O)NCc3ccco3)c2C)n1`, the “Percent Effect” value was found to be 61.79%. As for `CC(C)CN1CCC2(C=C(C(=O)NC3CC3)c3ccccc32)CC1.O=C(O)C(F)(F)F`, the figure is -0.1524%; as for `COc1ccc(CN2C[C@H]3CN(c4ccsc4)C(=O)[C@H]3C2)cc1.O=C(O)C(F)(F)F`, 16.76%; as for `Cc1ccc(CN2CCc3onc(C(=O)Nc4cccnc4)c3C2)o1.O=C(O)C(F)(F)F.O=C(O)C(F)(F)F`, 26.18%. As for `Cc1cccc(CN2CCC3(CCN(c4ncccn4)C3)C2=O)c1` (stereo unspecified), the figure is -17.59%; as for `COc1ccccc1CC(=O)NCc1c(C)nc2cc(=O)[nH]n2c1C`, 71.9%; as for `O=C(c1ccon1)N1CCc2ncnc(NCc3ccccn3)c2CC1`, 76.86%. To `O=C(c1cccnc1O)N1CCC2(CCCO2)CC1` belongs -109.6%; to `Cc1ccsc1CN1CCc2nc3ccsc3c(=O)n2CC1.Cl`, 3.746%; to `CC(=O)N1CCC(c2nc3ccc(NC4CCC4)cn3n2)CC1.O=C(O)C(F)(F)F`, 21.7%.

Turning to `Cc1cc(Cc2cccc(C(F)(F)F)c2)cc(C2CCCNC2)n1` (stereo unspecified), the “Percent Effect” value turned out to be 52.39%. To `Cc1ccc(CN2CCn3c(CN(C)C(C)C)cnc3C2)s1.O=C(O)C(F)(F)F.O=C(O)C(F)(F)F` belongs -14.26%. As for `Cc1cnn(C2CN(Cc3noc(C)n3)C2)c1`, the figure is 1.101%; as for `Cc1nc(N2CCCC2)nc2c1CCN(Cc1nccn1C)CC2.O=C(O)C(F)(F)F`, -10.58%.

For the molecule `Fc1cccc(Cl)c1CNCCCOc1ccccn1`, the “Percent Effect” value is -11.57%. As for `CCO[C@@H]1CC[C@H]2[C@H]1OCCN2CC1CCC1.O=C(O)C(F)(F)F`, the figure is -27.51%; as for `N#Cc1ccc(C(=O)N2CC[C@H]3[C@H]2CCN3CC2CCOCC2)cc1.O=C(O)C(F)(F)F`, -36.11%; as for `Cc1cc2c(c(-c3c[nH]c(C)n3)c1)OC(CN)C2` (stereo unspecified), 1.503%. To `Cc1cnn(CC(C)NCc2ccc(OCc3nccn3C)cc2)c1` (stereo unspecified) belongs -7.408%. Turning to `C=C(C)CSc1nnc(CCNC(=O)OC(C)(C)C)o1`, the “Percent Effect” value came to 54.16%. Regarding `COc1cc2cc(C)c(SCCN3CCCCC3)nc2cc1OC.Cl`, the “Percent Effect” value is recorded as 8.064%. As for `O=C(Cc1cccc(F)c1F)NS(=O)(=O)c1ccc(Cl)cc1F`, the figure is -11.18%; as for `CC(C)C(=O)N1CCC(n2nc(-c3ccco3)ccc2=O)CC1`, 1.271%; as for `O=C(O)C(F)(F)F.O=C(O)C(F)(F)F.c1ccc(CO[C@@H]2CN(Cc3nccs3)[C@@H]3COC[C@@H]32)nc1`, 32.68%. Turning to `Cl.Cn1cc([C@@H]2CN(S(=O)(=O)c3ccccc3F)C[C@H]2N)c2ccncc21`, the “Percent Effect” value is -1.741%. As for `CCNc1ncc(CN(CCN(C)C)Cc2ccc(C)s2)cn1`, the figure is 2.161%; as for `Cc1ccc(N2CCC(c3[nH]ncc3Cc3ccccc3)CC2)nn1`, 102.6%; as for `Cc1nc(C2CCNCC2)cc(N(C)Cc2cc3cc(F)ccc3[nH]2)n1`, 81.43%.

On to `CN1CCN(c2ccc3ccc(C(=O)N4CCCCO4)cn23)CC1.O=C(O)C(F)(F)F`, for which the “Percent Effect” value is recorded as 28.6%. As for `Cn1cc(CN2CCC(F)(F)C3(CCN(c4ncccn4)C3)C2)cn1.O=C(O)C(F)(F)F.O=C(O)C(F)(F)F` (stereo unspecified), the figure is -18.65%; as for `Fc1ccc(CN2CCC(F)(F)C3(CCN(c4cnccn4)C3)C2)cc1.O=C(O)C(F)(F)F.O=C(O)C(F)(F)F` (stereo unspecified), 3.728%. In the case of `Cc1cnn(CCNCc2csc(-c3ccc(F)cc3)n2)c1`, the “Percent Effect” value is on record as 22.16%. Regarding `CCOCC1CN(c2ccc(C)nn2)Cc2cnn(CC)c21.O=C(O)C(F)(F)F.O=C(O)C(F)(F)F` (stereo unspecified), the “Percent Effect” value was 34.67%. As for `CCOCC(O)CN1CCN(C(=O)Cc2ccc(C)cc2)CC1` (stereo unspecified), the figure is -41.68%; as for `Cc1cccnc1CN(C)C(C(=O)O)c1ccc(C(C)(C)C#N)cc1` (stereo unspecified), 35.15%; as for `COc1cccc(CN2CCCC2c2c(C)nn(C)c2C)c1` (stereo unspecified), 27.85%. To `O=C1C[C@H]2CC[C@@H](CN1)N2C1CCSCC1` belongs 14.33%; to `Cc1ccc(CNC(c2ccc(F)cc2)c2nccn2C)o1` (stereo unspecified), 74.11%. To `NC[C@H]1CC[C@H](C(NC(=O)c2cccc(F)c2)c2ccccn2)CC1` (stereo partly specified) belongs 107.2%. As for `CCn1ncc(CN2CCc3c(nc(-c4cccnc4)[nH]c3=O)C2)c1C`, the “Percent Effect” value is on record as -178.1%. As for `CC(Nc1cccc(COCc2ccco2)c1)C(=O)NC(N)=O` (stereo unspecified), the figure is 0.6149%; as for `Cl.NC(CC1CCCC1)c1ccccc1` (stereo unspecified), -17.85%; as for `Cl.O[C@@H]1CN(Cc2cccc(F)c2)CC[C@H]1NCc1ccccn1`, 14.29%. As for `Cc1noc(C)c1CN1CCO[C@H]2CN(C(=O)N3CCCC3)C[C@H]21.O=C(O)C(F)(F)F`, the figure is -20.16%. As for `O=C(NCC1CC1)[C@@H]1CCO[C@@H]2CCN(CCc3ccccc3)C[C@H]21.O=C(O)C(F)(F)F`, the figure is -21.47%.

With `O=C(O)C(F)(F)F.O=C(c1cnccn1)N1CCCC2(CCN(c3ccccn3)C2)C1` (stereo unspecified), the “Percent Effect” value is recorded as -26.38%. With `CCc1nnc2n1CC(CNCc1ccncc1)CC2` (stereo unspecified), the “Percent Effect” value was 102.6%. To `CC1=N[C@@]2(CC[C@@H]3CN(Cc4cccc(Cl)c4)C[C@@H]32)C(=O)N1CC1CC1.O=C(O)C(F)(F)F` belongs 3.209%; to `O=C(NCCc1ccco1)Nc1cc(C(F)(F)F)c[nH]c1=O`, 9.339%.

On to `COc1coc(C(=O)Nc2nc(-c3ccncc3)cs2)cc1=O`, for which the “Percent Effect” value was -11.7%. Consider `Cc1nccc(NCc2cncc3c2CCN(CCN(C)C)C3)n1`, for which the “Percent Effect” value was 3.393%.
